Only some compounds are listed: those with a hit (about 4.2% of all), similar ones and a draw of the others.
Wnt bcat act: Wnt/beta-catenin pathway activators, primary screen, cell-based, plate reader, single point; Wnt/beta-catenin reporter cell assay, activator; activation, % at 9.35 µM; 300,000 tested, 1.2% active; in the data active means activation above about 30%, passing the limit was not always enough; inconclusive means no clear call, values can overlap the other calls
FXN GAA850 act: FXN promoter activators, primary screen, cell-based, luciferase luminescence, HEK293 lucGAA850; activation, % at 6 µM; HEK293 lucGAA850 FXN promoter luciferase reporter, 24 h; percent of 10 µM SAHA response; 360,000 tested, 0.56% active;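 active means activation above the average of all compounds screened plus 3 SD, cutoff fixed separately per campaign, cut at about 7.5% in these data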
AHR act: AHR activators, primary screen, cell-based, luminescence, luciferase reporter, human. AID 2796, 2010. AHR-responsive luciferase reporter cells. activation, % at 5 µM. 320,000 tested, 2.5% active. Aryl hydrocarbon receptor (Homo sapiens), P35869; in the data active means activation above about 47%
esBAF inh: Bmi1 luciferase reporter increase in mESCs, primary screen, esBAF inhibitor project, mouse ES cells, Bmi1 luciferase knock-in, single point | 24 h; 100% = twice the neutral-well signal | reporter increase, % at 12.5 µM | 350,000 tested, 2% active; in the data active means activation above about 40%; inconclusive means no clear call, values can overlap the other calls;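 further: a rise in the Bmi1 reporter signal indicates esBAF inhibition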
MITF TRPM1 HTS: activators of MITF-driven TRPM1 promoter reporter, primary screen, cell-based, SK-MEL-5, luciferase, single point; 300,000 tested, 0.75% active; activation, % at 12.5 µM; SK-MEL-5 TRPM1-promoter luciferase, 24 h; % of positive control, neutral wells = 0;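 active means mean activation of at least 80% with every replicate also reaching 80%; inconclusive means mean reaches 80% but some replicate falls short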
A number is an active result; 0 = inactive; ? = inconclusive; - = no result shown.

SMILES	Wnt bcat act	FXN GAA850 act	AHR act	esBAF inh	MITF TRPM1 HTS
Cc1noc(C)c1COc1ccccc1C(=O)N(C)CC(=O)Nc1ccc(Cl)c(Cl)c1	0	0	0	0	0
CCCC(=O)Nc1ccc2c(c1)C(=O)N(C)C[C@H](OC)[C@@H](C)CN(C(=O)c1ccccc1F)[C@@H](C)CO2	-	-	-	0	-
CC(C)(C)NC(=O)NC(=O)COc1ccccc1C#N	40.3	0	0	0	120.7
COc1cc(-c2nc3ccc(N4CCN(C)CC4)cc3[nH]2)cc(OC)c1OC	0	0	0	-	0
COc1ccc(/C=N\Nc2ccc([N+](=O)[O-])cc2)c(C(=O)O)c1OC	0	0	0	0	0
CCCNC(=O)c1cc2c3ccccc3n(C)c2s1	-	0	52.3	0	-
Cc1cccc(Nc2nc(-c3ccc(O)cc3O)cs2)n1	0	0	0	45	-
Cc1noc(C)c1S(=O)(=O)Nc1ccc2c(c1)CC(=O)N([C@H](C)CO)C[C@H](C)[C@@H](CN(C)C(=O)NC1CCCCC1)O2	-	-	-	0	-
O=C(COc1ccc2c(c1)OCO2)Nc1nncs1	0	0	69	0	0
C[C@@H]1CN([C@@H](C)CO)C(=O)c2cc(NC(=O)C3CCCCC3)ccc2O[C@H]1CN(C)S(=O)(=O)c1ccccc1	-	-	-	0	-
Cc1ccc(OC(=O)c2cccc(S(=O)(=O)N(C)C)c2)c(-n2nc3ccccc3n2)c1	0	0	0	0	0
CCNC(=O)C[C@H]1CC[C@@H]2[C@H](COC[C@@H](O)CN2C(=O)Nc2cccc(OC)c2)O1	-	-	-	0	-
CCN(CC)c1ccc(/C=N/NC(=O)c2ccccn2)cc1	0	0	0	-	-
CC=Cc1ccc2n(c1=O)C[C@@H]1[C@@H](CO)[C@H](C(=O)NCC)N(Cc3ccccc3Cl)[C@H]21 (mixture of isomers)	-	-	-	0	-
COc1ccc(C(=O)CCc2ccccc2)cc1	0	0	0	48	98
O=C(Nc1ccccn1)Nc1ccccc1[N+](=O)[O-]	0	0	49.0	?	0
CCOC(=O)C(Cc1ccc(O)cc1)Nc1nc2ccccc2o1 (stereo not drawn)	0	0	-	-	0
CO[C@H]1CN(C)C(=O)c2cc(NC(=O)C3CC3)ccc2OC[C@H](C)N(C(=O)Cc2ccccn2)C[C@H]1C	-	-	-	0	-
Cc1ccc(C)c(NC(=O)c2cc(-c3cc(C)ccc3O)n[nH]2)c1	0	0	0	50	117
CCNC(=O)C[C@H]1C=C[C@H](NS(=O)(=O)c2ccc(F)cc2)[C@H](CO)O1	-	-	-	0	-
COc1ccc(C(C)=O)cc1CC1(C)C(=O)Nc2ccc(OC(F)(F)F)cc21 (stereo not drawn)	0	0	-	0	-
O=C(Nc1ccc2oc(-c3ccccc3)nc2c1)c1ccccc1F	-	0	0	51	0
CC(C)(C)Cc1nnc(NC(=O)CSc2ccccc2)s1	0	0	0	72	-
O=C(/C=C/c1ccc([N+](=O)[O-])cc1)NCc1cccnc1	-	0	0	-	0
CCCC1(C)Nc2ccccc2-c2nc3ccccc3n21 (stereo not drawn)	-	0	0	67	0
SMILES	Wnt bcat act	FXN GAA850 act	AHR act	esBAF inh	MITF TRPM1 HTS
CCOc1ccc(OCc2ccc(C(=O)N(CC)CC)cc2)cc1	0	0	0	78.5	0
CNC(=S)N/N=C/c1c(Cl)cccc1Cl	-	0	0	0	0
O=C(Nc1cccc(C(=O)Nc2cccc(Br)c2)c1)c1ccccc1	0	0	0	0	0
C[C@@H]1CN([C@@H](C)CO)S(=O)(=O)c2ccc(C#Cc3ccc(F)cc3)cc2O[C@@H]1CN(C)S(=O)(=O)c1ccc(F)cc1	-	-	-	0	-
Cc1noc(C)c1COc1ccccc1C(=O)N(C)Cc1ccco1	37.8	0	0	0	0
COc1ccc(NC(=O)c2cc(C)on2)cc1	34.0	0	0	0	0
Oc1ccc2ccccc2c1N=Nc1ccccn1	0	0	74	0	-
O=C(NC(=S)Nc1ccccc1O)c1ccc(-c2ccc(Cl)cc2)o1	-	0	67.0	0	0
COc1cc(-c2cc(C(=O)O)c3cc4ccccc4cc3n2)cc(OC)c1OC	0	0	-	0	-
COc1ccc(CCNC(C)=O)cc1	-	0	0	0	0
O=C(Nc1cccc2ccccc12)c1cccc([N+](=O)[O-])c1	0	0	0	0	0
Cc1ccc(NC(CC(=O)c2ccccc2)C(=O)O)cc1Cl (stereo not drawn)	53	0	0	-	0
O=C(N/N=C/c1ccc2nccnc2c1)c1ccccc1O	37.6	-	0	-	-
O=c1c2sc(-c3ccccc3)cc2nc2n1CCCCC2	56	0	0	-	-
Cc1ccccc1Nc1nc(N)nc(COC(=O)c2ccccc2)n1	-	0	0	-	83
Cc1[nH]nc(Nc2ccccc2)c1[N+](=O)[O-]	0	0	0	-	0
C[C@@H]1CN([C@@H](C)CO)C(=O)c2c(c3ccccc3n2C)-c2ccccc2CO[C@H]1CN(C)S(=O)(=O)c1ccsc1	-	-	-	0	-
CCN(N=O)c1ccc(C=C2C=Cc3ccccc32)cc1	41	0	-	-	97
CCOC(=O)c1cc2c(s1)-c1ccccc1CC2	0	0	0	57.1	0
COc1cc(OC)c(C(=O)Nc2cc(Cl)ccc2-n2cncn2)cc1OC	0	0	59	0	0
Cc1ccc(O)c(NC(=O)c2onc(C)c2Cl)c1	0	0	72.2	0	0
Cc1ccccc1-c1cnc2c(c1)C(=O)N([C@@H](C)CO)C[C@@H](C)[C@@H](CN(C)C(=O)CN(C)C)O2	-	-	-	0	-
Cn1c(CNC(=O)c2ccccc2F)cc2ccccc21	0	0	49.5	0	0
Cc1csc(NC(=O)CSc2nnc(-c3ccoc3C)o2)n1	0	0	0	43	-
CN(C)c1ccc2c(c1)[C@@H]1C[C@@H](CC(=O)NCCN3CCCCC3)O[C@H](CO)[C@@H]1O2	-	-	-	0	-
SMILES	Wnt bcat act	FXN GAA850 act	AHR act	esBAF inh	MITF TRPM1 HTS
Cc1cccc(S(=O)(=O)N2C[C@H](O)COC[C@@H]3O[C@H](CC(=O)NCc4ccncn4)CC[C@H]32)c1	-	-	-	0	-
Cn1c(N)c(C(=O)c2ccc(Cl)cc2)c(=O)n(C)c1=O	0	0	0	-	0
O=C(C[C@@H]1CC[C@@H]2[C@H](COC[C@H](O)CN2C(=O)Nc2cc(Cl)cc(Cl)c2)O1)NCC1CC1	-	-	-	0	-
O=C1CC(c2ccccc2)Oc2cc(O)cc(O)c21 (stereo not drawn)	0	0	0	60	-
O=C(C[C@H]1CC[C@@H](NS(=O)(=O)c2ccc(F)cc2)[C@@H](CO)O1)NCc1ccc(Cl)c(Cl)c1	-	-	-	0	-
C[C@H](CO)N1C[C@H](C)[C@H](CN(C)C(=O)Nc2ccc3c(c2)OCO3)Oc2c(NS(=O)(=O)c3ccccc3)cccc2C1=O	-	-	-	68	-
CC(C)NC(=O)N1[C@H](CN(C)C(=O)c2ccccc2)[C@@H](c2ccccc2)[C@@H]1CO	-	-	-	0	-

Screens: PubChem BioAssay, several laboratories
